Screening results as filed in PubChem.
HT1080 IDH1KD tx = HT-1080 IDH1 knockdown cell toxicity (counter line); AID 686971; HT-1080 IDH1 knockdown viability, ATP luminescence, 48 h; Potency, µM (top dose mostly 46.1 µM), without a hit: at the top dose activity, negative = toxicity, most hits filed as cytotoxic; 2% of 360,000 active;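 note: potency is the fitted concentration of half-maximal effect; 0% = DMSO wells and -100% = cell-free medium wells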
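After a 2 h attachment period, IDH1KD HT-1080 cells took pin-transferred compound for 48 h at 37 °C; ATP-based luminescence after 10 min room-temperature reagent incubation reported viability.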
TDP1 cell noCPT = qHTS for Inhibitors of human tyrosyl-DNA phosphodiesterase 1 (TDP1): qHTS in cells in absence of CPT; DT40 Tdp1-/- hTDP1 cells, no CPT, ATP luminescence, 48 h; Potency, µM (highest dose often 46.2 µM), inactives show at the highest dose activity change, negative = growth inhibition, actives largely listed as inhibitors; 15% of 420,000 active; AID 686978, 2013; note: potency is the fitted concentration of half-maximal effect; nearly all actives have a fitted effect of over 55% in size
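Growth kinetics read by CellTiter-Glo luminescence after ≥48 hr at 37 °C. Cells: DT40 Tdp1-/- stably carrying human TDP1, 400 per well, compound exposure in the absence of CPT (DMSO vehicle).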
IL1B secr inh = inflammasome signaling inhibition, IL-1 beta readout. THP-1 LPS/ATP IL-1B secretion, AlphaLISA, 16 h; active compounds read low. activity change, % at 57.5 µM. 4.7% of 360,000 active; in the data active = activity change below about -50%; inconclusive = mostly about -30% to -49%
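Secreted IL-1B measured by AlphaLISA bead assay after 16 h compound exposure of THP-1 cells; compounds (final up to 57.5 uM) added 1 h before LPS (250 ng/mL) and ATP (1.25 mM) stimulation; lower signal means less secretion.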
HT1080NT lethal = kills 2HG-producing HT-1080-NT fibrosarcoma cells. HT-1080-NT fibrosarcoma viability, CellTiter-Glo ATP luminescence, 48 h. Potency, µM (highest dose often 46.1 µM), inactives show at the highest dose activity, negative = less viability, hits mostly cytotoxic. 1.6% of 360,000 active. AID 686970;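 note: NT is the 2HG producing partner of a matched IDH1 knockdown line; potency is the fitted concentration of half-maximal effect; 0% = DMSO-treated cells and -100% = media-only wells without cells; nearly all actives have a fitted effect of over 55% in size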
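Compounds were tested in concentration-response format on HT-1080-NT cells for 48 hours at 37 degrees C. Cell viability came from CellTiter-Glo luminescence; curves were classified by r2, response magnitude and activity.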
DT40 TDP1 CPT = DT40-hTDP1 cell growth loss with CPT | 12% of 420,000 active | Potency, µM (top dose mostly 46.2 µM), without a hit: at the top dose activity change, negative = growth inhibition, most hits filed as inhibitors | AID 686979 | chicken DT40 Tdp1-/-;hTDP1 cells + 20 nM CPT, ATP luminescence, 48 h; note: potency is the fitted concentration of half-maximal effect; nearly all actives have a fitted effect of over 55% in size
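Chicken DT40 Tdp1-/- cells complemented with human TDP1, 400 cells/well, exposed to compounds plus 20 nM camptothecin for at least 48 h at 37 C; viability read as ATP content by CellTiter-Glo luminescence.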
* = called active by the depositor; ? = inconclusive; . = no result given; [ ] = another dose, or the depositor's remark. In the library only some 19% were active in any assay of this set; here they are far more common. Unless noted, calls come from the whole dose curve; as a rule, active = well fitted curve in the direction sought with a large enough effect; inconclusive = small, poorly fitted or top-dose-only effect, or another doubt; inactive = no such curve, though single readings can be large; an effect the other way counts as inactive or inconclusive. Unless noted, % is set by controls: 0 for no effect and ±100 for the full control effect.

SMILES	HT1080 IDH1KD tx	TDP1 cell noCPT	IL1B secr inh	HT1080NT lethal	DT40 TDP1 CPT
O=C(/C=C/c1ccc2c(c1)OCO2)c1ccccn1	?	18.4µM*	-1.5	25.9µM*	23.1µM*
NS(=O)(=O)c1ccc(CCNC(=O)Cc2ccccc2[N+](=O)[O-])cc1	-5.2%	-10.1%	30.1	-8.2%	-9.5%
N#CCCN(Cc1ccccc1)C(=O)Nc1ccc(F)cc1	11.0%	-11.9%	.	5.1%	3.0%
CN(Cc1ccccc1)C(=O)c1cccc(NC(=O)C2CCCN(C(=O)OC(C)(C)C)C2)c1 (stereo unspecified)	8.0%	16.4µM*	-2.3	2.9%	18.4µM*
Cc1cccc(/C=C2/S/C(=N/N=C3\CC4CCC3(C)C4(C)C)NC2=O)c1 (stereo unspecified)	-2.1%[9.24 µM]	20.6µM*	?	-2.5%	?
O=C1CCCN1CC(CN1CCOCC1)Sc1nc2ccccc2c(=O)n1-c1ccccc1 (stereo unspecified)	-18.8%	-24.4%	-29.2	-19.6%	-12.2%
O=C(NN1C(=O)NC2(CCCCC2)C1=O)c1ccc(Cl)c(Cl)c1	-6.1%	10.4%	-14.1	0.6%	-25.5%
Cc1ccc(OC(=O)c2oc3ccc(F)cc3c2C)c(C)c1	6.6%	-1.8%	-20.7	-17.9%	-4.2%
O=C(c1ccc(Cl)cc1)C(CN1CCCC1)c1ccccc1 (stereo unspecified)	20.6µM*	4.11µM*	-98.4*	18.4µM*	4.11µM*
COc1ccc(CCNC(=S)Nc2cccc(C)c2C)cc1	12.7%	?	18.0	2.2%	?
CC(C)Oc1ccc(C(=O)NC(=S)Nc2ccc(Cl)c(C(=O)O)c2)cc1	8.0%	-3.7%	0.4	1.0%	?
COc1cc2c(cc1NC(=O)c1cncc(Br)c1)oc1ccccc12	?	-23.7%	10.1	?	-12.0%
CCNC(=O)C1(C)CCCN(C(=O)c2cc(C)n(C(C)(C)C)n2)C1 (stereo unspecified)	?	-25.0%	22.5	16.9%	7.31µM*
O=C1c2ccccc2C(=O)N1CCCCN(C(=O)c1cccc([N+](=O)[O-])c1)c1ccc(Cl)cc1	-13.1%	16.4µM*	-8.2	-0.6%	20.6µM*
O=C(CCS(=O)(=O)c1ccc(Br)cc1)NCCC1=CCCCC1	13.3%	-19.7%	-0.9	13.8%	-18.3%
CC(O)C(=O)N/N=C/c1cccc2ccccc12 (stereo unspecified)	7.9%	?	-17.6	7.1%	14.3%
O=C(N/C(=C\c1cccs1)C(=O)N1CCOCC1)c1cccs1	9.4%	?	-9.4	14.1%	8.3%
Cc1ccc(O)c(C(=O)c2cc(C#N)c3nc4ccccc4n3c2)c1	8.0%	9.2µM*	-16.3	26.1%	?
CCCCNC(=O)CSc1nc(CCC)nc2ccccc12	-9.0%	23.1µM*	-13.8	-8.4%	23.1µM*
Cc1ccc(C(C[N+](=O)[O-])c2c(-c3ccccc3O)[nH][nH]c2=O)cc1 (stereo unspecified)	9.2µM*	2.91µM*	-101.9*	?	3.26µM*
COc1ccccc1C(=O)NC(CCSC)C(=O)NNC(=O)c1ccc(F)cc1 (stereo unspecified)	-0.6%	-23.1%	-8.0	-8.5%	-28.0%
C#CCSc1nnc(-c2ccc(OC)cc2)o1	?	-2.7%	-6.6	?	6.7%
O=C(Nc1ccccc1)C1Cc2c(-c3cccc(F)c3)ccnc2O1 (stereo unspecified)	-16.2%	?	-62.7*	4.4%	20.6µM*
Cc1nc2sc(C(c3ccccc3)N3CCN(c4ccccc4F)CC3)c(O)n2n1 (stereo unspecified)	5.3%	?	?	3.0%	?
C1CCN(CC2CCCCN2)CC1 (stereo unspecified)	4.1%	12.2%	4.4	0.9%	-11.7%
SMILES	HT1080 IDH1KD tx	TDP1 cell noCPT	IL1B secr inh	HT1080NT lethal	DT40 TDP1 CPT
O=C(O)C1C2C=CC(C2)C1C(=O)NCc1ccc2c(c1)OCO2 (stereo unspecified)	4.2%	-2.6%	0.0	-2.4%	-13.0%
COC(=O)c1cccc(C(=O)N2CCc3c(cnc(C)c3CNC(=O)/C=C/c3cccs3)C2)c1	.	-4.7%	.	.	8.6%[9.04 µM]
c1ccc(-c2noc(-c3ccno3)n2)nc1	5.1%	-2.1%	40.2	6.8%	2.3%
Cc1c(C(=O)Nc2ccc(C(C)C)cc2)sc2nc[nH]c(=O)c12	.	18.4µM*	.	.	20.6µM*
CCc1cccc(C)c1NC(=O)c1cc(S(=O)(=O)NCc2ccccc2Cl)ccc1F	.	25.9µM*	.	.	20.6µM*
C=CCNCCOCCOc1ccc(Cl)cc1C(C)(C)C	-13.7%	25.9µM*	-53.0*	-2.1%	18.4µM*
O=C(COC(=O)C1(c2ccc(F)cc2)CCCC1)NCc1ccc2c(c1)OCO2	-25.8%	?	-3.9	-21.9%	?
CC(C)CC(COCc1cccc(Cl)c1)N1CCN(C(=O)c2cccc(C(F)(F)F)c2)CCC1=O (stereo unspecified)	-23.0%	?	-15.7	-26.5%	?
CN(C(=O)COC(=O)c1nc(Cl)c(Cl)c(Cl)c1Cl)C1CCS(=O)(=O)C1 (stereo unspecified)	5.8µM*	20.6µM*	-99.3*	16.4µM*	20.6µM*
CC1(C(=O)NCc2ccco2)Cc2c(-c3ccc(C(N)=O)cc3)ccnc2O1 (stereo unspecified)	2.91µM*	3.66µM*	52.0	3.26µM*	4.11µM*
O=C(NCc1ccccn1)c1cnn(-c2ncc3c(n2)-c2ccccc2CC3)c1C1CC1	.	?	.	.	-17.3%[9.04 µM]
Cc1cccc(Nc2nc3c(s2)CCCC3)c1	0.1%	18.4µM*	-5.3	-5.8%	23.1µM*
CC(=O)Nc1ccc(NC(=O)C(C)OC(=O)CSCc2cccc(Cl)c2)cc1 (stereo unspecified)	-2.2%	?	32.0	-1.9%	-24.8%
Cc1cc(C(=O)N/N=C/c2ccc(Cl)c([N+](=O)[O-])c2)c(C)n1-c1ccc(F)cc1	20.6µM*	14.6µM*	-53.1*	?	23.1µM*
COc1cc(OC)cc(C(=O)N2CCC(n3c(C)nc4cc(F)ccc43)CC2)c1	-6.0%	?	4.1	-16.6%	-1.6%
Cc1c(C(=O)OCC(=O)N(C)C2CCS(=O)(=O)C2)oc2ccc(Br)cc12 (stereo unspecified)	-0.5%	?	-10.1	6.5%	?
O=C(N/N=C/c1ccc2c(c1)OCO2)c1cc(-c2ccccc2)nc2ccccc12	-24.8%	10.3µM*	0.8	-24.6%	20.6µM*
CC1CCCN(S(=O)(=O)c2ccc(NC(=O)CNC3CCCC3)cc2)C1 (stereo unspecified)	-4.9%	?	?	-19.7%	?
